A selection: hits, their analogues and other compounds. The true share with any hit is near 1.1%.
GALR2 ag: GALR2 receptor agonists, primary screen, cell-based | hit rate 0.48% among 140,000 | Galanin receptor type 2 (Homo sapiens), O43603 | GALR2-expressing cells, agonist activation read-out | activation, % (test concentration not listed); in the data active = activation above about 5%, passing the limit was not always enough;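 also: 0% = vehicle buffer wells and 100% = reference agonist at full effect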
S1P2 blocker: human S1P2 receptor antagonists, primary screen, cell-based | Sphingosine 1-phosphate receptor 2 (Homo sapiens), O95136 | cell-based S1P2 antagonist assay, inhibition at 5 uM | inhibition, % at 5 µM | hit rate 0.21% among 97,000 | AID 736, 2007; in the data active = inhibition above about 45%;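 also: CRE beta-lactamase reporter cells expressing human S1P2 stimulated with S1P; 0% = agonist at EC80 alone and 100% = agonist plus reference antagonist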
Target sequence (O95136 whole entry, looked up): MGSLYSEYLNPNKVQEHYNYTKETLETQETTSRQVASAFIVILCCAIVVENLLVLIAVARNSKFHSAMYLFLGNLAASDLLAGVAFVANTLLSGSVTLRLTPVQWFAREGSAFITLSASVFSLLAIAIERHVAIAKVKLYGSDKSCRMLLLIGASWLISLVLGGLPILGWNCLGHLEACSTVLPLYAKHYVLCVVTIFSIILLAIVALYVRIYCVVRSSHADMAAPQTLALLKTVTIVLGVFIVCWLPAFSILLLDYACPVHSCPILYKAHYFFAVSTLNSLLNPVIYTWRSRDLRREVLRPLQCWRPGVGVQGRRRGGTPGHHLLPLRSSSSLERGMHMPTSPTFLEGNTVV
S1P2 agonist: S1P2 receptor agonists, primary screen, cell-based; Sphingosine 1-phosphate receptor 2 (Homo sapiens), O95136; S1P2-expressing cell line, agonist reporter read-out; activation, % at 4.5 µM; hit rate 0.46% among 97,000; AID 729, 2007; in the data active = activation above about 16%;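 also: 0% = vehicle low control and 100% = maximal reference agonist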
GALR2 blocker: GALR2 antagonists in receptor-expressing cells, primary screen; Galanin receptor type 2 (Homo sapiens), O43603; hit rate 0.39% among 140,000; antagonist mode; inhibition, % at 4 µM;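 also: cells stimulated with galanin 1-16 at roughly its EC80; 0% = agonist challenge control and 100% = basal control without agonist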
GALR2 agon conf: GALR2 agonists, retest of hits, confirmation, cell-based. shares compounds with GALR2 ag. GALR2-expressing cells, agonist activation. activation, % at 5.6 µM. hit rate 10% among 460; in the data active = activation above about 8.4%;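 also: 0% = buffer-only vehicle wells and 100% = full reference agonist response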
BLA act counter: activators of NFAT-driven beta-lactamase reporter, confirmation, counter-screen for GALR2 agonist project, CHO NFAT-bla cells, FRET readout. hit rate 10% among 460. AID 865, 2007. activation, % at 5.6 µM. shares compounds with GALR2 ag. beta-lactamase FRET activation;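 active = activation above the screen-wide mean activation plus 3 SD, cut at about 8% in these data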;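 also: 0% = DMSO with PBS wells and 100% = thapsigargin positive control wells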
GALR2 blk conf: GALR2 antagonists, retest of hits, confirmation, cell-based; shares compounds with GALR2 blocker; GALR2-expressing cells, antagonist mode, inhibition; inhibition, % at 4 µM; hit rate 60% among 480;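 also: cells stimulated with galanin at about its EC80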
BLA inh counter: inhibitors of NFAT-driven beta-lactamase reporter, confirmation, counter-screen for GALR2 antagonist project, CHO NFAT-bla cells, FRET readout. shares compounds with GALR2 blocker. thapsigargin-stimulated. inhibition, % at 4.2 µM. hit rate 36% among 480. AID 867, 2007;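 active = inhibition above the mean inhibition across tested compounds plus 3 SD, cut at about 27% in these data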;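 also: 0% = 500 nM thapsigargin stimulated wells and 100% = unstimulated BSA only wells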
* = called active by the depositor; . = not tested or not shown. Rule as the data show it, unless noted: active = inhibition above about 27%; inactive = the rest.

SMILES	GALR2 ag	S1P2 blocker	S1P2 agonist	GALR2 blocker	GALR2 blk conf	BLA inh counter	others
CN(Cc1ccccc1)c1ccc(C(=O)O)cc1[N+](=O)[O-]	-3	.	.	-6	.	.
Cc1ccc(NC(=O)CN2C(=O)NC3(CCc4ccccc43)C2=O)cc1Cl (stereo unspecified)	-4	16	-6	28*	4	-1
CCOc1ccc(OCC)c(S(=O)(=O)NNC(=O)c2c(C)nc3ccccn23)c1	1	.	.	3	.	.
Cc1ccc(NC(=O)c2ccc(Cn3cc([N+](=O)[O-])cn3)cc2)c(C)c1	0	.	.	1	.	.
CCCC(=O)OCCn1c(Br)nc2c1c(=O)[nH]c(=O)n2C	-1	-5	-13	30*	25	0
O=C(Nc1ccc2nc(-c3cccnc3)[nH]c2c1)C12CC3CC(CC(C3)C1)C2	-3	4	-7	43*	30*	10
CC1CCN(CCOc2ccc(Cl)c(Cl)c2)CC1	-1	.	.	-1	.	.
Cc1ccc(/C=N/Nc2ccnc3cc(Cl)ccc23)c(C)c1	14*	.	.	32*	42*	42*	GALR2 agon conf=19*;BLA act counter=10*
CC(=O)NC(CCS(C)(=O)=O)C(=O)N1CCc2ccccc21 (stereo unspecified)	0	9	-2	-6	.	.
Cc1ccccc1Nc1cccc2nonc12	-3	.	.	33*	38*	47*
Cc1ccc(CN2CCN(/N=C/c3ccc(C)s3)CC2)cc1	0	.	.	4	.	.
CN(C)c1nc(Nc2ccc(Cl)cc2)nc(OCC#N)n1	-2	-8	-5	35*	30*	14
COc1cccc(C(=O)c2sc(NC(C)C)nc2N)c1	-3	.	.	40*	10	-2
O=c1oc2cc(O)ccc2cc1-c1nc2c(s1)CCc1ccccc1-2	14*	.	.	37*	66*	70*	GALR2 agon conf=4;BLA act counter=1
Cc1cccc(-n2c(SCc3ccc(C#N)cc3)nnc2-c2c[nH]c3ccccc23)c1	2	.	.	1	.	.
CCCCN(CCCC)C(=S)NC(=O)c1ccccc1Cl	-1	.	.	6	.	.
Cc1ccc(NC(=O)Cn2c(/C=C/c3ccccc3)nc3ccccc32)cc1C	8	-5	-5	3	.	.	GALR2 agon conf=6;BLA act counter=7
O=C1NC(c2ccccc2)C(C(=O)c2cccs2)C(O)(C(F)(F)F)N1 (stereo unspecified)	-4	10	-3	33*	9	0
CC(C)CN(C(=O)CSc1nncs1)c1c(N)n(CC(C)C)c(=O)[nH]c1=O	-1	-2	-3	-9	.	.
O=C1NC2(CCCCC2)C(=O)N1Cc1ccc([N+](=O)[O-])cc1	0	.	.	-1	.	.
Cn1c(SCC(=O)Nc2ccc3cn[nH]c3c2)nnc1-c1cccs1	-2	10	-6	30*	18	14
Cc1cc(C(=O)CSc2nc3ccccc3[nH]2)c(C)n1CC1CCCO1 (stereo unspecified)	-2	66*	-5	43*	34*	9
N#CC(C#N)=C1C=CC=CN1/C(=C\c1ccccc1Cl)C(=O)c1ccccc1	-2	.	.	73*	89*	99*
CCOC(=O)c1[nH]c(=O)[nH]c1COC(=O)c1cc2ccccc2o1	-1	8	-1	7	.	.
c1coc(CN(Cc2ccco2)c2ncnc3c2oc2ccccc23)c1	9	-24	-2	8	.	.	GALR2 agon conf=0;BLA act counter=-2
COC(=O)c1ccc(NC(=S)NC2CC3CCC2C3)cc1 (stereo unspecified)	-1	.	.	-5	.	.
CN(C)c1ccc(/C=C/c2nc3ccccc3s2)cc1	20*	58*	1	45*	32*	41*	GALR2 agon conf=6;BLA act counter=9.6*
Cc1[nH]c2ccccc2c1/C=N/Nc1ccc([N+](=O)[O-])cc1	1	.	.	18	.	.
Cc1ccc(NS(=O)(=O)c2ccc(CCC(=O)NC3CC3)cc2)cc1	-4	-4	-3	28*	10	11
COc1coc(C(O)CN)cc1=O (stereo unspecified)	-3	.	.	3	.	.

Screening data (PubChem)
